# Reference: publication PMC11006913
# What was measured:
# Assay in all cases: PBM; 200 nM protein, PBS
# Settings in all cases: dsDNA, one strand shown
# HOXA2 [1] = target: HOXA2 (Homo sapiens, UniProt O43364 129-215, R185T)
# HOXA2 [2] = target: HOXA2 (Homo sapiens, UniProt O43364 129-215)
# HOXB9 [3] = target: HOXB9 (Homo sapiens, UniProt P17482 171-250)
# ALX3 [4] = target: ALX3 (Homo sapiens, UniProt O95076 139-225, N203Q)
# HOXB9 [5] = target: HOXB9 (Homo sapiens, UniProt P17482 171-250, R186Q)
# Sequence of HOXB9 (Homo sapiens, UniProt P17482 171-250, R186Q) (P17482 171-250 R186Q): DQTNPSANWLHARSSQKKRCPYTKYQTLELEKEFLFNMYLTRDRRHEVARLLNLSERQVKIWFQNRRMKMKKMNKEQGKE
# HOXA4 [6] = target: HOXA4 (Homo sapiens, UniProt Q00056 201-287, R217L)
# Sequence of HOXA4 (Homo sapiens, UniProt Q00056 201-287, R217L) (Q00056 201-287 R217L): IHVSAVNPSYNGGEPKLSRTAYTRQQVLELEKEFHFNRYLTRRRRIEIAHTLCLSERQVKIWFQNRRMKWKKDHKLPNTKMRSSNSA
# HOXA2 [7] = target: HOXA2 (Homo sapiens, UniProt O43364 129-215, Y150S)
# Sequence of HOXA2 (Homo sapiens, UniProt O43364 129-215, Y150S) (O43364 129-215 Y150S): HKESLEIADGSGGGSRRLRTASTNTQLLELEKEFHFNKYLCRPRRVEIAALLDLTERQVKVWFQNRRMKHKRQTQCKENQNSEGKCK
# HOXA4 [8] = target: HOXA4 (Homo sapiens, UniProt Q00056 201-287)
# Sequence of HOXA4 (Homo sapiens, UniProt Q00056 201-287) (Q00056 201-287): as the sequence (Q00056 201-287 R217L) above, with L17R counted along it
# ALX3 [9] = target: ALX3 (Homo sapiens, UniProt O95076 139-225)
# Sequence of ALX3 (Homo sapiens, UniProt O95076 139-225) (O95076 139-225): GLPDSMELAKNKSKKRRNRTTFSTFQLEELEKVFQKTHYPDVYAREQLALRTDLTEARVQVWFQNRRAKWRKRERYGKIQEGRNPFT
# ALX3 [10] = target: ALX3 (Homo sapiens, UniProt O95076 139-225, N203S)
# Sequence of ALX3 (Homo sapiens, UniProt O95076 139-225, N203S) (O95076 139-225 N203S): as the sequence (O95076 139-225) above, with N65S counted along it
# HOXD13 [11] = target: HOXD13 (Homo sapiens, UniProt P35453 263-343)
# Sequence of HOXD13 (Homo sapiens, UniProt P35453 263-343) (P35453 263-343): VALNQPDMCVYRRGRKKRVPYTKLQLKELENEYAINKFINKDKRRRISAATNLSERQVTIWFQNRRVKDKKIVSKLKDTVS
# HOXD13 [12] = target: HOXD13 (Homo sapiens, UniProt P35453 263-343, T313A)
# Sequence of HOXD13 (Homo sapiens, UniProt P35453 263-343, T313A) (P35453 263-343 T313A): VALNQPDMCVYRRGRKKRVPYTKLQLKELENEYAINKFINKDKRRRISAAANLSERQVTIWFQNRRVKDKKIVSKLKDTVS
# CRX = CRX (Homo sapiens, UniProt O43186 26-111, R41L)
# Sequence of CRX (O43186 26-111 R41L): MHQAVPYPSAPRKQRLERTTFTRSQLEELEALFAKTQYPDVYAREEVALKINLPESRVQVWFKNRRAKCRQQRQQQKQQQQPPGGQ
# Sequence of HOXA2 (Homo sapiens, UniProt O43364 129-215) (O43364 129-215): as the sequence (O43364 129-215 Y150S) above, with S22Y counted along it
# Sequence of HOXB9 (Homo sapiens, UniProt P17482 171-250) (P17482 171-250): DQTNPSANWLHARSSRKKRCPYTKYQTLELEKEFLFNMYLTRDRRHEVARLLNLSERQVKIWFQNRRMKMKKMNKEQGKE
# Sequence of HOXA2 (Homo sapiens, UniProt O43364 129-215, R185T) (O43364 129-215 R185T): as the sequence (O43364 129-215 Y150S) above, with S22Y, R57T counted along it
# Sequence of ALX3 (Homo sapiens, UniProt O95076 139-225, N203Q) (O95076 139-225 N203Q): as the sequence (O95076 139-225) above, with N65Q counted along it
sequence,measurement,setting,value
AAATACCC,binding signal,HOXA2 [1],"9.06 upbm affinity estimate (log intensity, higher = more binding, comparable within an allelic series)"
same,binding signal,HOXA2 [2],"8.99 upbm affinity estimate (log intensity, higher = more binding, comparable within an allelic series)"
CCTATCAG,binding signal,HOXA2 [1],"8.81 upbm affinity estimate (log intensity, higher = more binding, comparable within an allelic series)"
same,binding signal,HOXA2 [2],"8.67 upbm affinity estimate (log intensity, higher = more binding, comparable within an allelic series)"
ATATAGTA,binding signal,HOXB9 [3],"10.2 upbm affinity estimate (log intensity, higher = more binding, comparable within an allelic series)"
same,binding signal,ALX3 [4],"8.55 upbm affinity estimate (log intensity, higher = more binding, comparable within an allelic series)"
same,binding signal,HOXB9 [5],"10.1 upbm affinity estimate (log intensity, higher = more binding, comparable within an allelic series)"
ACATTAGC,binding signal,HOXA4 [6],"10.8 upbm affinity estimate (log intensity, higher = more binding, comparable within an allelic series)"
AGATGTAA,binding signal,HOXA2 [1],"9.25 upbm affinity estimate (log intensity, higher = more binding, comparable within an allelic series)"
same,binding signal,HOXA2 [2],"9.27 upbm affinity estimate (log intensity, higher = more binding, comparable within an allelic series)"
ACAATACC,binding signal,HOXB9 [3],"9.73 upbm affinity estimate (log intensity, higher = more binding, comparable within an allelic series)"
AAACATAA,binding signal,HOXA2 [1],"9.4 upbm affinity estimate (log intensity, higher = more binding, comparable within an allelic series)"
same,binding signal,HOXA2 [2],"9.53 upbm affinity estimate (log intensity, higher = more binding, comparable within an allelic series)"
GGCGATAA,binding signal,HOXB9 [3],"10.4 upbm affinity estimate (log intensity, higher = more binding, comparable within an allelic series)"
same,binding signal,HOXB9 [5],"10.3 upbm affinity estimate (log intensity, higher = more binding, comparable within an allelic series)"
GACCATCA,binding signal,HOXA2 [1],"8.84 upbm affinity estimate (log intensity, higher = more binding, comparable within an allelic series)"
same,binding signal,HOXA2 [7],"10.6 upbm affinity estimate (log intensity, higher = more binding, comparable within an allelic series)"
same,binding signal,HOXA2 [2],"9.24 upbm affinity estimate (log intensity, higher = more binding, comparable within an allelic series)"
ACTCGTAA,binding signal,HOXA2 [1],"9.32 upbm affinity estimate (log intensity, higher = more binding, comparable within an allelic series)"
same,binding signal,HOXA2 [2],"9.32 upbm affinity estimate (log intensity, higher = more binding, comparable within an allelic series)"
CATCTACG,binding signal,HOXA2 [1],"8.85 upbm affinity estimate (log intensity, higher = more binding, comparable within an allelic series)"
same,binding signal,HOXA2 [7],"10.7 upbm affinity estimate (log intensity, higher = more binding, comparable within an allelic series)"
same,binding signal,HOXA2 [2],"9.05 upbm affinity estimate (log intensity, higher = more binding, comparable within an allelic series)"
AACTATTG,binding signal,HOXA2 [1],"8.83 upbm affinity estimate (log intensity, higher = more binding, comparable within an allelic series)"
same,binding signal,HOXA2 [2],"8.91 upbm affinity estimate (log intensity, higher = more binding, comparable within an allelic series)"
ATCAGAAA,binding signal,HOXA2 [1],"8.59 upbm affinity estimate (log intensity, higher = more binding, comparable within an allelic series)"
same,binding signal,HOXA2 [7],"10.6 upbm affinity estimate (log intensity, higher = more binding, comparable within an allelic series)"
same,binding signal,HOXA2 [2],"8.63 upbm affinity estimate (log intensity, higher = more binding, comparable within an allelic series)"
ATTTCATC,binding signal,HOXA2 [1],"8.72 upbm affinity estimate (log intensity, higher = more binding, comparable within an allelic series)"
same,binding signal,HOXA2 [7],"10.6 upbm affinity estimate (log intensity, higher = more binding, comparable within an allelic series)"
same,binding signal,HOXA2 [2],"8.75 upbm affinity estimate (log intensity, higher = more binding, comparable within an allelic series)"
AAAAATAT,binding signal,HOXA4 [6],"10.8 upbm affinity estimate (log intensity, higher = more binding, comparable within an allelic series)"
same,binding signal,HOXA4 [8],"11.1 upbm affinity estimate (log intensity, higher = more binding, comparable within an allelic series)"
AACTAAAA,binding signal,HOXA2 [1],"8.87 upbm affinity estimate (log intensity, higher = more binding, comparable within an allelic series)"
same,binding signal,HOXA2 [7],"10.6 upbm affinity estimate (log intensity, higher = more binding, comparable within an allelic series)"
same,binding signal,HOXA2 [2],"8.87 upbm affinity estimate (log intensity, higher = more binding, comparable within an allelic series)"
AGATAGAT,binding signal,HOXA2 [1],"8.87 upbm affinity estimate (log intensity, higher = more binding, comparable within an allelic series)"
same,binding signal,HOXA2 [2],"8.71 upbm affinity estimate (log intensity, higher = more binding, comparable within an allelic series)"
AGGTTGAT,binding signal,HOXA2 [1],"8.92 upbm affinity estimate (log intensity, higher = more binding, comparable within an allelic series)"
same,binding signal,HOXA2 [2],"9.03 upbm affinity estimate (log intensity, higher = more binding, comparable within an allelic series)"
CATTTTAC,binding signal,HOXA2 [1],"8.88 upbm affinity estimate (log intensity, higher = more binding, comparable within an allelic series)"
same,binding signal,HOXA2 [2],"8.85 upbm affinity estimate (log intensity, higher = more binding, comparable within an allelic series)"
AATTGGGC,binding signal,HOXA2 [1],"9.64 upbm affinity estimate (log intensity, higher = more binding, comparable within an allelic series)"
same,binding signal,HOXA2 [7],"10.6 upbm affinity estimate (log intensity, higher = more binding, comparable within an allelic series)"
same,binding signal,HOXA2 [2],"9.35 upbm affinity estimate (log intensity, higher = more binding, comparable within an allelic series)"
TAAACATA,binding signal,HOXA2 [1],"8.59 upbm affinity estimate (log intensity, higher = more binding, comparable within an allelic series)"
same,binding signal,HOXA2 [2],"8.55 upbm affinity estimate (log intensity, higher = more binding, comparable within an allelic series)"
TATCAAAA,binding signal,HOXA2 [1],"8.75 upbm affinity estimate (log intensity, higher = more binding, comparable within an allelic series)"
same,binding signal,HOXA2 [2],"8.82 upbm affinity estimate (log intensity, higher = more binding, comparable within an allelic series)"
ATAGAAAT,binding signal,HOXA2 [1],"9.28 upbm affinity estimate (log intensity, higher = more binding, comparable within an allelic series)"
same,binding signal,HOXA2 [2],"9.2 upbm affinity estimate (log intensity, higher = more binding, comparable within an allelic series)"
AATGTGAA,binding signal,HOXB9 [3],"10 upbm affinity estimate (log intensity, higher = more binding, comparable within an allelic series)"
same,binding signal,ALX3 [4],"8.3 upbm affinity estimate (log intensity, higher = more binding, comparable within an allelic series)"
same,binding signal,ALX3 [9],"9.35 upbm affinity estimate (log intensity, higher = more binding, comparable within an allelic series)"
same,binding signal,HOXB9 [5],"9.94 upbm affinity estimate (log intensity, higher = more binding, comparable within an allelic series)"
same,binding signal,ALX3 [10],"8.37 upbm affinity estimate (log intensity, higher = more binding, comparable within an allelic series)"
TGTGTAAA,binding signal,HOXB9 [3],"9.82 upbm affinity estimate (log intensity, higher = more binding, comparable within an allelic series)"
same,binding signal,HOXD13 [11],"11.1 upbm affinity estimate (log intensity, higher = more binding, comparable within an allelic series)"
same,binding signal,HOXD13 [12],"11 upbm affinity estimate (log intensity, higher = more binding, comparable within an allelic series)"
AAACTTAA,binding signal,HOXA2 [1],"8.91 upbm affinity estimate (log intensity, higher = more binding, comparable within an allelic series)"
same,binding signal,HOXA2 [2],"8.97 upbm affinity estimate (log intensity, higher = more binding, comparable within an allelic series)"
AATACAAT,binding signal,HOXB9 [3],"10 upbm affinity estimate (log intensity, higher = more binding, comparable within an allelic series)"
same,binding signal,HOXB9 [5],"9.98 upbm affinity estimate (log intensity, higher = more binding, comparable within an allelic series)"
ATCATCTG,binding signal,HOXA2 [1],"9.25 upbm affinity estimate (log intensity, higher = more binding, comparable within an allelic series)"
same,binding signal,HOXA2 [7],"10.7 upbm affinity estimate (log intensity, higher = more binding, comparable within an allelic series)"
same,binding signal,HOXA2 [2],"9.72 upbm affinity estimate (log intensity, higher = more binding, comparable within an allelic series)"
AAATCTTA,binding signal,HOXB9 [3],"9.84 upbm affinity estimate (log intensity, higher = more binding, comparable within an allelic series)"
same,binding signal,HOXB9 [5],"9.77 upbm affinity estimate (log intensity, higher = more binding, comparable within an allelic series)"
CTATTCAA,binding signal,HOXA2 [1],"9.27 upbm affinity estimate (log intensity, higher = more binding, comparable within an allelic series)"
same,binding signal,HOXA2 [7],"10.8 upbm affinity estimate (log intensity, higher = more binding, comparable within an allelic series)"
same,binding signal,HOXA2 [2],"9.17 upbm affinity estimate (log intensity, higher = more binding, comparable within an allelic series)"
ATTTAATC,binding signal,CRX,"12.3 upbm affinity estimate (log intensity, higher = more binding, comparable within an allelic series)"
